CYP2C9 activ = human CYP2C9 activators, primary screen, biochemical, luminescence; actives 1.4% (n = 96,000); Cytochrome P450 2C9 (Homo sapiens), P11712; AID 1024, 2008; activation factor at 5 µM; recombinant CYP2C9, luciferin-H conversion; active compounds read high; factor 1 = untreated enzyme, 0 = blocked;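 active = activation factor of 2 or more for CYP2C9 at a 5 µM dose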
Target sequence (P11712 whole entry, looked up): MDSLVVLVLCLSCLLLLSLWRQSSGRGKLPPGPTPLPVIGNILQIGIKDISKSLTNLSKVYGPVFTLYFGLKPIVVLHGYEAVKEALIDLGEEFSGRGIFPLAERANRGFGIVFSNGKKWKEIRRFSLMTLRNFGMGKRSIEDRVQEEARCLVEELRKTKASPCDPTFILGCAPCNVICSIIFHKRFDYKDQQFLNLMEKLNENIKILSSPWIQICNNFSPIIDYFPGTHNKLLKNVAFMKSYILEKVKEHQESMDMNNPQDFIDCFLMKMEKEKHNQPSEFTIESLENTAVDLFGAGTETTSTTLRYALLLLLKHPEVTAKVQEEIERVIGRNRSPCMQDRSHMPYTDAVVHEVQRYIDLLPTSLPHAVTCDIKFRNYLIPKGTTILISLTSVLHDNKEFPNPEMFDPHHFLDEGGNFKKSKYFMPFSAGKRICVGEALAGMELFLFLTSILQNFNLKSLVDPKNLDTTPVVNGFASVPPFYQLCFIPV
CYP2C19 activ = human CYP2C19 activators, primary screen, biochemical, luminescence. 96,000 tested, under 10 active. recombinant CYP2C19, luciferin-H EGE luminescence; active compounds read high; 0 = fully inhibited enzyme, 1 = untreated enzyme. activation factor at 5 µM. Cytochrome P450 2C19 (Homo sapiens), P33261;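 active = activation factor of at least 2 at 5 µM in the primary screen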
D1 allo mod = D1 CRE-luciferase signal change, two-sided – cell-based, HEK293 D1, dopamine EC30, D1 allosteric modulator project, primary screen. D(1A) dopamine receptor (Homo sapiens), P21728. dopamine EC30 potentiation; actives deviate in either direction. B-score at 10 µM. actives 5.9% (n = 58,000). AID 641, 2007;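 active = luminescence count or its row- and column-corrected plate score outside the 99.7% band of the plate's sample wells, on either side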
DAT uptake mod = changed hDAT dopamine uptake under cocaine IC80, either direction, primary screen, cocaine antagonist project, cell-based, LLC-PK1 hDAT, [14C]-dopamine uptake, MLSMR; AID 449768, 2010; Sodium-dependent dopamine transporter (Homo sapiens), Q01959; actives 1.3% (n = 110,000); LLC-PK1 hDAT cells, [14C]-dopamine uptake with cocaine IC80; actives deviate in either direction; B-score at 10 µM;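 active = Z score or B-score, a plate-position-corrected score, falls beyond the plate's 99.7% confidence bounds, in either direction; inactive = both scores lie inside the 99.7% bounds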
CYP2C19 inh = blockers of cytochrome P450 2C19 activity – biochemical, luminescence, ADME assay, primary screen; inhibition, % at 5 µM; CYP2C19 Supersomes, luciferin-H EGE luminescence, 30 min; actives 21% (n = 96,000); P33261; AID 778, 2007;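 active = CYP2C19 inhibition above a set limit at 5 µM in the primary screen, cut at about 50% in these data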
CYP2C9 inh = blockers of cytochrome P450 2C9 activity – biochemical, luminescence, ADME assay, primary screen | P11712 | CYP2C9 Supersomes, luciferin-H conversion | inhibition, % at 5 µM | actives 20% (n = 96,000) | AID 777, 2007;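 active = blocking of liver enzyme CYP2C9 beyond about 50% at 5 µM, limit read from the data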
D1 PAM confirm = D1 receptor positive allosteric modulators, retest, confirmation, cell-based, HEK293 D1, CRE-luciferase, duplicate. shares compounds with D1 allo mod. dopamine EC30 potentiation; active compounds read high. luminescence at 10 µM. actives 88% (n = 2,200);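 active = luminescence in either of two replicates above the same-plate mean plus 3 SD of the low-dose dopamine control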
D1 no dopamine = D1 receptor agonism without dopamine, confirmation, mechanism study for D1 allosteric modulator project, cell-based, HEK293 D1, CRE-luciferase, secondary assay 1 | shares compounds with D1 allo mod | luminescence at 10 µM | luminescence, no dopamine; active compounds read high | AID 646, 2007 | actives 0.8% (n = 1,900); in the data active = luminescence above about 3900
Isoprot counter = counter-screen for D1 modulators: isoproterenol response in HEK293 cells. shares compounds with D1 allo mod. HEK293 D1 CRE-luciferase, isoproterenol EC30 counter-screen. calls only at 10 µM. actives 63% (n = 2,200). AID 647;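 active = luminescence in either replicate above plate mean of wells with a partly effective reference agonist dose plus 3 SD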;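 also: isoproterenol raises cAMP through native beta-adrenoceptor Gs so signal bypasses D1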
A number is an active result; 0 = inactive; - = no result shown; + = active, no number. Hits are enriched below; roughly 28% of the tested compounds scored in any of these assays.

SMILES | CYP2C9 activ | CYP2C19 activ | D1 allo mod | DAT uptake mod | CYP2C19 inh | CYP2C9 inh | D1 PAM confirm | D1 no dopamine | Isoprot counter
CC(=NCc1cccnc1)c1c(O)n(C2CCCCC2)c(=O)[nH]c1=O | 0 | 0 | 6 | 0 | 99 | 51 | 9208 | 0 | +
Cc1nn(Cc2ccccc2)c(C)c1C(=O)OCC(=O)Nc1ccccc1SCC#N | 0 | 0 | 4.2 | 0 | 86 | 96 | 8752 | - | +
C[C@]12CCC(=O)C(O)=C1CC[C@@H]1[C@@H]2CC[C@]2(C)C(=O)CC[C@@H]12 | - | - | - | 0 | - | - | - | - | -
CCC(=NCc1ccco1)c1c(O)n(C2CCCCC2)c(=O)[nH]c1=O | 0 | 0 | 14 | 0 | 96 | 51 | 16640 | 0 | +
COC(=O)c1c(N)n(Cc2ccc(OC)cc2)c2nc3ccccc3nc12 | 0 | 0 | 7 | 0 | 75 | 71 | 8940 | 0 | +
CCCNC(=O)N1[C@H]2CC[C@@H]1C(C(=O)OC)=C(c1cccc(OC)c1OC)C2 | - | - | - | 0 | - | - | - | - | -
CCOC(=O)c1cc2c(cn1)[nH]c1ccccc12 | - | - | 16 | 0 | - | - | 15472 | 0 | +
CCC(=O)c1c(O)n(C2CCCCCC2)c(=O)[nH]c1=O | 0 | 0 | 0 | 0 | 0 | 0 | - | - | -
O=C(c1cc(=O)[nH]c2ccc(Br)cc12)N1CCC2(CC1)OCCO2 | 0 | 0 | 0 | 0 | 0 | 0 | - | - | -
O=c1[nH]c(=O)n(CCc2ccc(F)cc2)c(O)c1C=NCCCN1CCOCC1 | 0 | 0 | 12 | 0 | 0 | 0 | 0 | 0 | 0
CC(=NCc1ccco1)c1c(O)n(Cc2ccccc2)c(=O)[nH]c1=O | 0 | 0 | 4.5 | 0 | 0 | 0 | 10196 | 0 | +
CCC(=NCc1cccnc1)c1c(O)n(C2CCCCC2)c(=O)[nH]c1=O | 0 | 0 | 15 | 0 | 98 | 83 | 9572 | 0 | +
CCc1ccc(N2C(=O)NC(=O)C(Cc3ccc(OC)cc3OC)C2=O)cc1 (stereo not drawn) | 0 | 0 | - | 0 | 0 | 0 | - | - | -
CC(c1ccccc1)n1cncc1C(=O)O (stereo not drawn) | - | - | - | 0 | - | - | - | - | -
O=c1[nH]c(=O)n(Cc2ccc(F)cc2)c(O)c1C=NCCCN1CCOCC1 | 0 | 0 | 0 | 0 | 0 | 0 | - | - | -
